A number with no mark means an inactive call. The rule behind the calls is not given here.
System: Potassium Channel [KATP]
Assay: off-target binding and CYP inhibition panel, profiling panel, selectivity assay for GPR7 antagonist project, biochemical, Ricerca HitProfilingScreen, CYP450, set 2 (AID 540345)
Conditions: Ricerca radioligand binding/CYP panel, at 10 µM, hits give high values

Structure (SMILES): COc1ccc(Oc2c(Cl)cnn(C3c4ccccc4-c4ccccc43)c2=O)cc1
- inhibition: -5%

Reference: PubChem BioAssay AID540345 (The Scripps Research Institute Molecular Screening Center, 2011)
